Assay results as given in PubChem BioAssay (EPA / NIEHS).
“And” between values parts separate entries of the source, which are not always exact repeats. Equal values may be shown once. Results filed as inconclusive are left out. Where a structure was tested more than once in an assay, its records may differ in their call. The source made the active and inactive calls. Rule for the calls, unless noted: active = hit-call score of the fitted dose curve at least 0.9, where 1 is the maximum; inactive = score below 0.9.

Key:
CD38, CD38 (gene 952) = assay: BSK_SAg_CD38: BioMAP Diversity Plus: SAg Assay for CD38 Biomarker Activity (AID 2283087); details: primary human HUVEC with PBMC; actives raise or lower the signal
Summary of the method: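 Fluorescence ELISA of cell-surface CD38 served as the read-out, with either increase or decrease fitted against DMSO controls. Cells were a human umbilical vein endothelium plus PBMC co-culture under SEB/TSST-1 stimulation, measured 24 h after dosing.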

[1] = read-out: Monocyte Chemoattractant Protein-1 (MCP1), CCL2 (gene 6347); assay: BSK_SAg_MCP1: BioMAP Diversity Plus: SAg Assay for Monocyte Chemoattractant Protein-1 (MCP1) Biomarker Activity (AID 2283090); details: primary human HUVEC with PBMC; actives raise or lower the signal
Summary of the method: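 MCP-1 levels in the endothelial–PBMC SAg co-culture were quantified by ELISA at 24 h post-dosing; both increases and decreases versus DMSO scored. Cytotoxicity monitored by SRB total protein in parallel cultures.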

[2] = read-out: E-selectin (Homo sapiens) (UniProt P16581); assay: BSK_SAg_Eselectin: BioMAP Diversity Plus: SAg Assay for Eselectin Biomarker Activity (AID 2283091); details: primary human HUVEC with PBMC; actives raise or lower the signal
Summary of the method: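 HUVEC co-cultured with PBMC, compound dosed then read at 24 h; E-selectin measured by ELISA. Activity fitted bidirectionally against DMSO as negative control and baseline.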

[3] = read-out: Monokine induced gamma interferon (MIG), CXCL9 (gene 4283); assay: BSK_SAg_MIG: BioMAP Diversity Plus: SAg Assay for Monokine induced gamma interferon (MIG) Biomarker Activity (AID 2283092); details: primary human HUVEC with PBMC; actives raise or lower the signal
Summary of the method: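 Endothelial cells and PBMC were co-cultured, exposed to test chemicals, and sampled 24 h later. MIG was measured by ELISA, and responses were fitted in both directions relative to DMSO.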

[4] = read-out: Interleukin-8 (IL8), CXCL8 (gene 3576); assay: BSK_SAg_IL8: BioMAP Diversity Plus: SAg Assay for Interleukin-8 (IL8) Biomarker Activity (AID 2283094); details: primary human HUVEC with PBMC; actives raise or lower the signal
Summary of the method: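 Human umbilical vein endothelial cells co-cultured with peripheral blood mononuclear cells; IL-8 measured by ELISA 24 h after chemical dosing. Bidirectional concentration-response fitting used DMSO as negative control and activity baseline.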

[5] = BSK_SAg_Proliferation: Cell Proliferation Assessment in the BioMAP Diversity Plus: SAg Assay (AID 2283095); details: primary human HUVEC with PBMC;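 note: relative cell number as total protein by SRB absorbance in sub-confluent culture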
Summary of the method: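 Human umbilical vein endothelial cells co-cultured with peripheral blood mononuclear cells; total protein measured by sulforhodamine B staining (0.1% SRB after 10% TCA fixation), absorbance at 560 nm, at 96 h. Bidirectional fit against DMSO baseline.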

[6] = BSK_SAg_SRB: Viability Assessment in the BioMAP Diversity Plus: SAg Assay (AID 2283096); details: primary human HUVEC with PBMC;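 note: cells read one day after compound addition; hits may be either gain or loss of signal compared with DMSO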
Summary of the method: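 Endothelial/PBMC primary human co-culture; compound 24 h; fix 10% TCA, stain 0.1% SRB, A560; protein content as cytotoxicity proxy; bidirectional curve fit, DMSO = baseline.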

[7] = read-out: Interferon-inducible T-cell alpha chemoattractant (ITAC), CXCL11 (gene 6373); assay: BSK_hDFCGF_ITAC: BioMAP Diversity Plus: hDFCGF Assay for Interferon-inducible T-cell alpha chemoattractant (ITAC) Biomarker Activity (AID 2284251); details: primary human foreskin fibroblasts
Summary of the method: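 ELISA readout of I-TAC after 24 h chemical exposure; human dermal foreskin fibroblast primary cells. Positive-direction fitting vs DMSO baseline. Parallel SRB total-protein staining (0.1% SRB after 10% TCA fixation, 560 nm) flags cytotoxicity.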

[8] = read-out: Intercellular Adhesion Molecule 1 (ICAM1), ICAM1 (gene 3383); assay: BSK_BE3C_ICAM1: BioMAP Diversity Plus: BE3C Assay for Intercellular Adhesion Molecule 1 (ICAM1) Biomarker Activity (AID 2284278); details: primary human bronchial epithelial cells
Summary of the method: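 Primary human bronchial epithelial cells were exposed to compound for 24 h, after which cell-surface ICAM-1 was quantified by ELISA. Activity was fitted in the gain-of-signal direction against DMSO as negative control and baseline.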

[9] = read-out: Epidermal growth factor receptor (EGFR), EGFR (gene 1956); assay: BSK_BE3C_EGFR: BioMAP Diversity Plus: BE3C Assay for Epidermal growth factor receptor (EGFR) Biomarker Activity (AID 2284281); details: primary human bronchial epithelial cells
Summary of the method: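 Primary human lung bronchial epithelial cells; compound, 24 h; EGFR measured by ELISA; positive-direction fit vs DMSO baseline.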

KRT18 (gene 3875) = assay: BSK_BE3C_Keratin818: BioMAP Diversity Plus: BE3C Assay for Keratin 818 Biomarker Activity (AID 2284282); details: primary human bronchial epithelial cells
Summary of the method: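 Human primary bronchial epithelial cells in the BE3C system were exposed to test chemical for 24 h, then Keratin 8/18 was quantified by ELISA. Activity was fitted in the positive direction against DMSO as negative control and baseline.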

[10] = read-out: Matrix Metallopeptidase 9 (MMP9), MMP9 (gene 4318); assay: BSK_BE3C_MMP9: BioMAP Diversity Plus: BE3C Assay for Matrix Metallopeptidase 9 (MMP9) Biomarker Activity (AID 2284283); details: primary human bronchial epithelial cells
Summary of the method: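 Human primary bronchial epithelial cells in the BE3C system were dosed with compound for 24 h. MMP-9 was measured by ELISA, and the positive-direction response was fitted relative to DMSO as baseline. Parallel SRB staining gauged cytotoxicity.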

[11] = read-out: TIMP metallopeptidase inhibitor 2 (TIMP2), TIMP2 (gene 7077); assay: BSK_hDFCGF_TIMP2: BioMAP Diversity Plus: hDFCGF Assay for TIMP metallopeptidase inhibitor 2 (TIMP2) Biomarker Activity (AID 2284289); details: primary human foreskin fibroblasts
Summary of the method: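 Primary human foreskin fibroblasts in the hDFCGF system, dosed for 24 h; TIMP-2 level measured by ELISA, fitted in the positive direction against DMSO; cytotoxicity checked in parallel by sulforhodamine B total protein staining.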

[12] = read-out: Thrombomodulin, THBD (gene 7056); assay: BSK_LPS_Thrombomodulin: BioMAP Diversity Plus: LPS Assay for Thrombomodulin Biomarker Activity (AID 2284296); details: primary human HUVEC with PBMC
Summary of the method: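 Human umbilical vein endothelial cells co-cultured with PBMC and stimulated with LPS; cell-surface thrombomodulin measured by ELISA 24 hours after compound. Gain or loss versus DMSO; cytotoxicity checked by SRB staining in parallel cultures.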

CD69, CD69 (gene 969) = assay: BSK_LPS_CD69: BioMAP Diversity Plus: LPS Assay for CD69 Biomarker Activity (AID 2284303); details: primary human HUVEC with PBMC
Summary of the method: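 Human umbilical vein endothelial cells co-cultured with PBMC under LPS stimulation, chemical exposure 24 h; cell-surface CD69 measured by ELISA and fitted in the positive direction versus DMSO.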

[13] = target: Hepatocyte nuclear factor 3-beta (Homo sapiens) (UniProt Q9Y261); assay: ATG_FoxA2_CIS: Attagene CIS-FACTORIAL HepG2 Assay for human Forkhead box A2 (FOXA2) (AID 2282942); details: HepG2 cis-reporter transcription factor activity, 24 h; actives raise or lower the signal
Summary of the method: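 Endogenous transcription factor activity is captured via cis-element-driven reporter transcripts in transfected HepG2. Total RNA taken at 24 h post-dosing; labelled RT-PCR products resolved by capillary electrophoresis. Gain or loss fitted versus DMSO.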

[14] = target: human Retinoid X Receptor beta (RXRb), RXRB (gene 6257) (UniProt P28702); assay: ATG_RXRb_TRANS: Attagene TRANS-FACTORIAL HepG2 Assay for human Retinoid X Receptor beta (RXRb) (AID 2283013; active = hit-call score of the fitted dose curve at least 0.9, where 1 is the maximum)
Summary of the method: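 HepG2 cells transiently transfected with multiplexed reporter units driven by GAL4-UAS and exogenous chimeric NR-Gal4 proteins; treated 24 h. Reporter mRNA measured by RT-PCR, 6-FAM labelling and capillary electrophoresis; gain-of-signal fitted versus DMSO baseline.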

[15] = target: human Vitamin D Receptor (VDR), VDR (gene 7421) (UniProt P11473); assay: ATG_VDR_TRANS: Attagene TRANS-FACTORIAL HepG2 Assay for human Vitamin D Receptor (VDR) (AID 2283022; active = hit-call score of the fitted dose curve at least 0.9, where 1 is the maximum)
Summary of the method: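 HepG2 cells were transiently transfected with multiple GAL4-UAS reporter units, so signal reflects exogenous chimeric receptor-Gal4 activity. After 24 h compound exposure, reporter mRNA was measured by RT-PCR, fluorescent labelling and capillary electrophoresis, fitted for gain of signal versus DMSO.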

[16] = target: Retinoic acid receptor RXR-alpha (Homo sapiens) (UniProt P19793); assay: ATG_RXRa_TRANS: Attagene TRANS-FACTORIAL HepG2 Assay for human Retinoid X Receptor alpha (RXRa) (AID 2283012; active = hit-call score of the fitted dose curve at least 0.9, where 1 is the maximum)
Summary of the method: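 HepG2 cells transiently transfected with multiplexed GAL4-UAS reporter units and chimeric NR-GAL4 fusions, dosed 24 h. Reporter mRNA measured by RT-PCR, FAM labelling, HpaI digestion and capillary electrophoresis; gain-of-signal fitted relative to DMSO baseline.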

[17] = ATG_NF_kB_CIS: Attagene CIS-FACTORIAL HepG2 Assay for human Nuclear Factor Kappa B (NF-kB) (AID 2282991); details: HepG2 Attagene cis-factorial NF-kB reporter mRNA; actives raise or lower the signal
Summary of the method: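 Readout is reporter transcript level, gain or loss versus DMSO, measured 24 h post-dose via RT-PCR, fluorescent labelling and capillary electrophoresis. Human HepG2 liver cells carried transiently transfected CIS reporter constructs reflecting endogenous factors.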

Measured: AC50

Sequence of Retinoic acid receptor RXR-alpha (Homo sapiens) (P19793 whole entry, looked up, the tested form may be a part): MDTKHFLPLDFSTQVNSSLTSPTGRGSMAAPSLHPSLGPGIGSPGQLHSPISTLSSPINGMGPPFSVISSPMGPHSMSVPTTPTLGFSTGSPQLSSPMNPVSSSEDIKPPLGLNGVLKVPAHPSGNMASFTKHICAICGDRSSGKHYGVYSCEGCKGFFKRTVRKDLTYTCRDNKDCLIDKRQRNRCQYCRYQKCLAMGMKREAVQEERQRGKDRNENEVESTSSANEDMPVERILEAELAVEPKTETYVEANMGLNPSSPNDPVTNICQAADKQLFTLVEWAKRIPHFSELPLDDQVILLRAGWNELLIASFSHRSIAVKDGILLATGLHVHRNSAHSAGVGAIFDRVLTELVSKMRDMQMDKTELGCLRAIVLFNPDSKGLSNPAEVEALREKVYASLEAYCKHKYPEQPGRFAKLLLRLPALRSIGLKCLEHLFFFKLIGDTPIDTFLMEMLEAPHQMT
Sequence of Hepatocyte nuclear factor 3-beta (Homo sapiens) (Q9Y261 whole entry, looked up): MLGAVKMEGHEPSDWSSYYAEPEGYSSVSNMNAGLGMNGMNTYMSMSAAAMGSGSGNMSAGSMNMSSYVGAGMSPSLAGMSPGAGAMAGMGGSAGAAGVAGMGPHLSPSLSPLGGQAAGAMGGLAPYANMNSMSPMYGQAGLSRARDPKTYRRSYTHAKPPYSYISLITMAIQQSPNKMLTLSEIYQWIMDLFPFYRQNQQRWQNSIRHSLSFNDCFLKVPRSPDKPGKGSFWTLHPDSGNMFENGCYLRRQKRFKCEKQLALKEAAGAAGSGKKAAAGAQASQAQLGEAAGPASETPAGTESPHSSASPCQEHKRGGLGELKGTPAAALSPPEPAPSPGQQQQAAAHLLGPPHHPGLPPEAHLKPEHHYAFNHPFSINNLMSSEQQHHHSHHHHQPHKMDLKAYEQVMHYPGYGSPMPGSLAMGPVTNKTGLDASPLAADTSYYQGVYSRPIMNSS
Sequence of E-selectin (Homo sapiens) (P16581 whole entry, looked up): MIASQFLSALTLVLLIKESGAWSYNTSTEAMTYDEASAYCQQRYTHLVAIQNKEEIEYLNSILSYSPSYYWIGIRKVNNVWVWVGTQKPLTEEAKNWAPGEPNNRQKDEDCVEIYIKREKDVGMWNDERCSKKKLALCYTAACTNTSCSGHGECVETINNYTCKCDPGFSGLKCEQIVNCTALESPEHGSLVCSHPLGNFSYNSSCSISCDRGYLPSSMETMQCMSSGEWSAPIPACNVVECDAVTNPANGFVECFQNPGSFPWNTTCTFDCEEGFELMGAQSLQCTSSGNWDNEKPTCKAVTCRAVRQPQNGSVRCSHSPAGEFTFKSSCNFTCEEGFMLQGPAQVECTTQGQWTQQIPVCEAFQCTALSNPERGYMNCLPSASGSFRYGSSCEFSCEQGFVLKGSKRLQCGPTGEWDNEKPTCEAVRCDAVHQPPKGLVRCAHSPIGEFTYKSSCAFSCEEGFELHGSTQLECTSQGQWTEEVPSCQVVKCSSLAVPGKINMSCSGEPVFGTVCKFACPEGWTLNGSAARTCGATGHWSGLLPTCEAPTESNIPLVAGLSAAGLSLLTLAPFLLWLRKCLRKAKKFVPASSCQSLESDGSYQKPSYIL
Sequence of human Retinoid X Receptor beta (RXRb), RXRB (gene 6257) (P28702 whole entry, looked up, the tested form may be a part): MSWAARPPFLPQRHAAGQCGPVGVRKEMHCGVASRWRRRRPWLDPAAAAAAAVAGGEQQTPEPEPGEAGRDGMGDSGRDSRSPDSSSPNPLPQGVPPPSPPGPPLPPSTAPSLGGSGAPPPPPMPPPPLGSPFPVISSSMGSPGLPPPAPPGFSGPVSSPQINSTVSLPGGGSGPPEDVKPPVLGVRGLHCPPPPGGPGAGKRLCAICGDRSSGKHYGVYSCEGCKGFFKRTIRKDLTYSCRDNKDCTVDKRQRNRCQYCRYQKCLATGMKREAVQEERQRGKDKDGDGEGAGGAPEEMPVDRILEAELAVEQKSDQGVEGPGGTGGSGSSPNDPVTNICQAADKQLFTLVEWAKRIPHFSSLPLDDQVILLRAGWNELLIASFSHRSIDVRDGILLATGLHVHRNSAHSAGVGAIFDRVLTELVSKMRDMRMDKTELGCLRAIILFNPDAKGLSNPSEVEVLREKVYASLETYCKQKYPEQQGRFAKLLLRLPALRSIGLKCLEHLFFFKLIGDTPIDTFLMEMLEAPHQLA
Sequence of human Vitamin D Receptor (VDR), VDR (gene 7421) (P11473 whole entry, looked up, the tested form may be a part): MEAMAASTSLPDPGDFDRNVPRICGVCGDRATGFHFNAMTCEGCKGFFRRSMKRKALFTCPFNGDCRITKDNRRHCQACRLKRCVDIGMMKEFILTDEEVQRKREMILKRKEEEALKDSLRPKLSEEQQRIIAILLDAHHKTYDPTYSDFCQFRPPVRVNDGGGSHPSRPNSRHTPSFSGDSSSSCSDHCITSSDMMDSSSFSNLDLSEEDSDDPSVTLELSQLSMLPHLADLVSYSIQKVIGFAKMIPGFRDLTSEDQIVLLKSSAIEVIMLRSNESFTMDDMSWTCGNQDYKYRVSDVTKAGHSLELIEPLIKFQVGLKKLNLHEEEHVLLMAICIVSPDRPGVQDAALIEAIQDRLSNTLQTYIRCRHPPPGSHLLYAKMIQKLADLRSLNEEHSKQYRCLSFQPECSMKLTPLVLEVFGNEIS

OC(C(F)(F)F)(C(F)(F)F)C(O)(C(F)(F)F)C(F)(F)F
inactive: [8] | [9] | KRT18 (gene 3875) | [12]
active: CD38, CD38 (gene 952) 34.1 µM and 21.9 µM | [1] 43.3 µM and 40.8 µM | [2] 23.3 µM and 22.9 µM | [3] 50.6 µM and 49.6 µM | [4] 30 µM and 21.4 µM | [5] 22.9 µM and 36.4 µM | [6] 26.9 µM and 26.8 µM | [7] 21.2 µM and 20.9 µM | [8] 44.7 µM | [9] 22.7 µM | [10] 30 µM | [11] 6.98 µM and 8.04 µM | CD69, CD69 (gene 969) 12.9 µM and 9.36 µM

COC(=O)/C=C\C(=O)OC
active: [2] 9.12 µM
inactive: [13] | [14] | [15] | CD38, CD38 (gene 952) | [1] | [3] | [4] | [5] | [6]

C=CN1CCCCCC1=O
inactive: [13] | [16] | [14] | [15]

COc1cc(CNC(=O)CCCC/C=C/C(C)C)ccc1O
active: [7] 8.32 µM and 8.05 µM | [11] 27.7 µM
inactive: CD38, CD38 (gene 952) | [1] | [2] | [3] | [4] | [5] | [6] | [8] | [9] | KRT18 (gene 3875) | [10] | [11] | [12] | CD69, CD69 (gene 969)

CCCCC(CC)COC(=O)C=Cc1ccc(OC)cc1 (stereo not given)
inactive: [3] | [7] | [8] | [9] | KRT18 (gene 3875) | [10]
active: CD38, CD38 (gene 952) 28.5 µM and 20 µM | [1] 31.7 µM and 32.3 µM | [2] 25.9 µM and 18.8 µM | [4] 23.5 µM and 36.7 µM | [5] 34.9 µM and 37.8 µM | [6] 31 µM and 35.2 µM | [11] 3.97 µM and 6.38 µM | [12] 10.6 µM and 20 µM | CD69, CD69 (gene 969) 15.4 µM and 23.4 µM

c1ccc2c(c1)Oc1ccccc1S2
inactive: [13] | [17] | [16] | [14] | [15]

COc1ccccc1Oc1c(NS(=O)(=O)c2ccc(C(C)(C)C)cc2)nc(-c2ncccn2)nc1OCCO
active: [5] 6.88 µM and 8.61 µM
not listed: [13] | [14] | [15] | [16] | [17]
inactive: all other assays above

[O-][n+]1ccc(Cl)cc1
inactive: [13] | [17] | [14] | [15]

Cc1cc(O)cc(C)c1Cl
inactive: [17] | [16]
active: [14] 48.8 µM

C1CN(CCOCCN2CCOCC2)CCO1
not listed: [13] | [14] | [15] | [16] | [17]
inactive: all other assays above

CCC(C)=NO
inactive: [15] | CD38, CD38 (gene 952) | [1] | [2] | [3] | [4] | [5] | [6]

CCC(C)(CCC(C)C)C(=O)O (stereo not given)
inactive: [13] | [17] | [15]
